# In the library only some 10% were active in any assay of this set; here they are far more common.
# FLuc inh – inhibitors of firefly (Photinus pyralis) luciferase; P08659; purified P. pyralis luciferase, luminescence, biochemical; Potency, µM (highest dose often 115 µM), hits mostly inhibitors; actives 2.5% (n = 76,000); AID 1347043; further: on the % scale 0 is the no-effect control and ±100 the full control effect; nearly all actives have a fitted effect of over 65% in size
#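 Cell-free enzyme assay, 10nM P. pyralis luciferase, luciferin and ATP each at 10uM. Inhibition profiled over a 6-point titration, read as luminescence.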
# GPT2 inh – inhibitors of human GPT2 alanine aminotransferase; Q8TD30; Recombinant GPT2, coupled pyruvate oxidase/HRP Amplex Red fluorescence; Potency, µM (series often up to 57.7 µM), inactives show at the top dose activity change, negative = inhibition, most hits filed as inhibitors; actives 0.25% (n = 100,000); further: on the % scale 0 is the no-effect control and ±100 the full control effect; nearly all actives have a fitted effect of over 60% in size
#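 Inhibition is scored from Amplex Red fluorescence generated when pyruvate oxidase and HRP act on pyruvate released by GPT2. Reactions contain 10ng/uL enzyme, 250uM a-KG and 2mM L-alanine and run 30 min at room temperature.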
# 3T3 cytotox – kills NIH 3T3 cells; actives 4.3% (n = 94,000); NIH 3T3 viability, CellTiter-Glo ATP luminescence, 48-72 h; AID 1345082; Potency, µM (titrated, usually from 96.7 µM), for the others: top-dose activity change, negative = cytotoxicity, most hits filed as inhibitors; further: on the % scale 0 is the no-effect control and ±100 the full control effect; nearly all actives have a fitted effect of over 55% in size
#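 ATP-dependent luminescence (CellTiter-Glo) served as the viability signal for NIH 3T3 cells treated with compound for 48 or 72 hr at 37 °C.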
# HEK cytotox – cytotoxic compounds in HEK 293 cells. actives 6.6% (n = 94,000). Potency, µM (top dose mostly 115 µM), for the others: top-dose activity change, negative = cytotoxicity, usual class: inhibitors. HEK 293 viability, ATP luminescence (CellTiter-Glo), 48-72 h; further: on the % scale 0 is the no-effect control and ±100 the full control effect; nearly all actives have a fitted effect of over 60% in size
#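 Luminescence from cellular ATP, measured with CellTiter-Glo, indicates HEK 293 viability. Cells plated at 250 cells/well are treated with compound for 48 or 72 hr at 37 degree Celsius before reagent addition.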
# hNpr1 antagonist – antagonists of human natriuretic peptide receptor Npr1. HEK293 hNpr1 GloSensor cGMP, ANP-stimulated luminescence. P16066. AID 1347048. Potency, µM (top dose mostly 46.3 µM), for the others: at the highest dose activity change, negative = inhibition, most hits filed as inhibitors. actives 1.6% (n = 76,000); calls by dose curve; further: on the % scale 0 is the no-effect control and ±100 the full control effect; nearly all actives have a fitted effect of over 60% in size
# Target sequence (P16066 whole entry, looked up): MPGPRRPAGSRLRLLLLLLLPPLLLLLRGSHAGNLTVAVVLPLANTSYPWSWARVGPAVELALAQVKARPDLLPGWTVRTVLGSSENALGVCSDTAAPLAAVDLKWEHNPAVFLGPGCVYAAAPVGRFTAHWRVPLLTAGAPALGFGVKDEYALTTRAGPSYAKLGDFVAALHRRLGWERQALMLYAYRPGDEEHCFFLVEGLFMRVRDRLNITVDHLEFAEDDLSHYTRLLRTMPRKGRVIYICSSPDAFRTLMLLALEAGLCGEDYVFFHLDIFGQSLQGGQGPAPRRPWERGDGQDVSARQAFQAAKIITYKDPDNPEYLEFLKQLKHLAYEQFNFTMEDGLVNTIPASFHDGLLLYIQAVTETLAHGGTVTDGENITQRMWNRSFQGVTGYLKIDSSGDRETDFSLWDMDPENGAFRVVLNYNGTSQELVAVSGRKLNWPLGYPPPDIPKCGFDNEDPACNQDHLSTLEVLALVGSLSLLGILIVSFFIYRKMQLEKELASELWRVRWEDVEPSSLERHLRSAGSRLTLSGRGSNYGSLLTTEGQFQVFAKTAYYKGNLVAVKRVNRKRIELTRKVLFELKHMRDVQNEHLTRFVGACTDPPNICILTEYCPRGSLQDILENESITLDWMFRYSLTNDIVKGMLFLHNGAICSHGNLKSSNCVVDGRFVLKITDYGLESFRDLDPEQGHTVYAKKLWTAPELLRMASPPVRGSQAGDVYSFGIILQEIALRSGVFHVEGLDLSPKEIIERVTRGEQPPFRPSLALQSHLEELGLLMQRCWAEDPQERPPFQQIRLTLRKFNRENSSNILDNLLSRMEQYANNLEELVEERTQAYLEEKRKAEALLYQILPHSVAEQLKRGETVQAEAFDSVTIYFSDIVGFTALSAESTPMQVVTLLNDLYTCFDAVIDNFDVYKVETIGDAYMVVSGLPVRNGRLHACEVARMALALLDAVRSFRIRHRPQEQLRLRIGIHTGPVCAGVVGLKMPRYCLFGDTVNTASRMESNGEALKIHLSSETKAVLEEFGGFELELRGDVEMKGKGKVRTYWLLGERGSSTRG
#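 Compound pre-incubated 30 min at room temperature on GloSensor-loaded HEK293 cells stably carrying hNpr1 and the pGS-40F cGMP biosensor. Stimulation uses hNppA at 0.1 nM final; luminescence is taken at baseline and 20 min post-agonist.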
# NPR1 antag cnf – hNpr1 antagonism, confirmation assay | shares compounds with hNpr1 antagonist | HEK293 hNpr1 cGMP GloSensor luminescence, ANP-stimulated | Potency, µM (top dose mostly 57.6 µM), without a hit: top-dose activity change, negative = inhibition, actives largely listed as inhibitors | actives 76% (n = 1,400); calls by dose curve; further: nearly all actives have a fitted effect of over 70% in size
# NPR2 antag – antagonizes human Npr2, subtype selectivity check; shares compounds with hNpr1 antagonist; HEK293 hNpr2 GloSensor cGMP luminescence, CNP-stimulated; Potency, µM (series often up to 57.6 µM), for inactives: at the highest dose activity change, negative = inhibition, usual class: inhibitors; actives 67% (n = 1,400); calls by dose curve; further: nearly all actives have a fitted effect of over 70% in size
# FLuc counter – inhibits firefly luciferase, false Npr1 antagonist flag; Potency, µM (doses to about 57.6 µM), without a hit: at the top dose activity change, negative = inhibition, actives largely listed as inhibitors; actives 0.7% (n = 1,400); purified FLuc enzyme, luminescence, Km substrate; AID 1347047; shares compounds with hNpr1 antagonist; further: 0% is about no effect
# GloSensor ctrl – counter-screen for Npr1 antagonists: GloSensor control cell line | shares compounds with hNpr1 antagonist | HEK293 GloSensor cGMP, SNP-stimulated, luminescence | Potency, µM (series often up to 57.6 µM), for inactives: at the highest dose activity change, negative = inhibition, actives largely listed as inhibitors | actives 69% (n = 1,400) | AID 1347051; calls by dose curve; further: on the % scale 0 is the no-effect control and ±100 the full control effect; nearly all actives have a fitted effect of over 70% in size
# An asterisk follows results filed as active; i = inactive; ? = inconclusive; . = not tested or not shown; [ ] = remark or other dose. Unless noted, the call rests on the fitted dose curve; in most records, active means well fitted curve in the direction sought with a large enough effect; inconclusive means small, poorly fitted or top-dose-only effect, or another doubt; inactive means no such curve, though single readings can be large; an effect the other way counts as inactive or inconclusive. Potency means the concentration at half of the fitted maximal effect.
SMILES,FLuc inh,GPT2 inh,3T3 cytotox,HEK cytotox,hNpr1 antagonist,NPR1 antag cnf,NPR2 antag,FLuc counter,GloSensor ctrl
O=C(NCCn1cccc1-c1nc(-c2ccc3c(c2)OCO3)no1)c1ccccc1F,?,-9%,-15%,-16%,-1%,.,.,.,.
CC1=C[C@@H](CNC(=O)CCC(=O)O)[C@H](C(C)C)C[C@H]1Cc1nc2c(C)cccc2[nH]1,i,2%[88.5 µM],-2%[174 µM],?,-2%[70.6 µM],.,.,.,.
CNC(=O)c1cc(C)nc2onc(C3CCN(C(C)=O)C3)c12 (centres undefined),.,.,2%[138 µM],i,.,.,.,.,.
CC1Oc2ccc(NC(=O)Cc3ccccc3)cc2CN(Cc2ccc(Cl)cc2)C1=O (centres undefined),i,-1%,?,?,11µM*,22µM*,19µM*,4%,17µM*
COc1ccc(C(=O)N2CCC(Cc3nc(-c4ccccc4)no3)CC2)cc1F,i,i,?,?,3.2µM*,3.1µM*,3.1µM*,-17%,3.1µM*
O=C(c1ccc2c(c1)OCO2)N1CCC2(CC1)N=C(c1ccc(Br)cc1)NO2,i,-15%,?,?,13µM*,22µM*,19µM*,-2%,17µM*
NC(CN1CCCC1)C1CCCCC1 (centres undefined),.,i,3%[174 µM],3%[230 µM],.,.,.,.,.
CCC(O)c1cc2n(n1)CCN(c1nc(-c3ccccc3)nc3c1CCC3)C2 (centres undefined),i,1%,?,?,5%,.,.,.,.
O=C(c1ccc(F)c(F)c1)N1CCN(C(=O)c2nnn3c2COC(c2ccc(Cl)cc2)C3)CC1 (centres undefined),i,i,?,-46%,13µM*,22µM*,22µM*,8%,19µM*
CN(C)C[C@@H]1CN(c2ncccn2)C[C@H]1NC(=O)Cc1ccccc1F,i,1%,-5%,4%,-1%,.,.,.,.
O=C(Nc1ccc([C@H]2OCC(=O)N(Cc3ccccc3)[C@@H]2CO)cc1)C1CCOCC1,i,i,?,?,3%[70.6 µM],.,.,.,.
C[C@@H]1C(=O)O[C@H]2[C@H]1CC[C@@]1(C)Cc3sc(NC(=O)c4ccc(F)c(Cl)c4)nc3[C@@H](C)[C@H]21,i,-2%,-24%,?,-16%,.,.,.,.
COc1cccc(NC(=O)[C@@H]2C[C@@H](c3cccc(C(F)(F)F)c3)N(Cc3cnn(C)c3)C2)c1,i,-6%,?,?,6%,.,.,.,.
O=C1NC2(CCN(Cc3ccc(OC(F)(F)F)cc3)C2)OCc2ccccc21 (centres undefined),i,-18%,-18%,79µM*,?,22µM*,22µM*,2%,17µM*
COc1cccc(CN2CCOC3(CCN(Cc4ccc(C#N)cc4)CC3)C2=O)c1,i,1%[88.5 µM],?,?,?,35µM*,40µM*,2%[86.2 µM],35µM*

# High-throughput results as filed in PubChem BioAssay.
